According to the supplement of paper PMC10338343:
± gives the standard deviation.

Assays:
[1] = tested on: MILI (PIWIL2) piRISC loaded with piRNA #1 (26 nt); experiment: pre-steady-state target cleavage rate (min^-1); guide: piRNA #1 5'p-UGAGGUAGUAGGUUGUAUAGUAUCCA; higher = faster piRNA-guided slicing of the target; conditions: auxiliary factor: 500 nM mouse GTSF1
Procedure, shortened: (§1)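 Sequencing of uncleaved targets, normalised to depth and to weakly complementary targets, was the readout of this Cleave-'n-Seq assay. A transcribed, DNA-blocked target RNA library (0.1 nM) was mixed with 1 nM active affinity-purified piRISC carrying one synthetic guide, with or without 500 nM GTSF1 partner protein, in HEPES–potassium acetate buffer at 33 °C for 0–8 or 0–960 min. Three trials were pooled, k3 was capped at 0.0001 min^-1, and a burst-and-steady-state fit gave the pre-steady-state cleavage rate.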

[2] = tested on: EfPiwi piRISC loaded with piRNA #1 (26 nt); experiment: pre-steady-state target cleavage rate (min^-1); auxiliary factor: 500 nM Ephydatia muelleri Gtsf1; guide: piRNA #1 5'p-UGAGGUAGUAGGUUGUAUAGUAUCCA; MIWI and MILI are mouse PIWI proteins and EfPiwi is from a freshwater sponge; tags in brackets are library labels; higher = faster piRNA-guided slicing of the target
Procedure, shortened: as §1

Sequence	pre-steady-state target cleavage rate [1]	pre-steady-state target cleavage rate [2]
GGAGACCUUACGUAUACAACCUACUACCUCA	0.0406 ± 0.0063	0.00861 ± 0.0055
GGAGUGGAUACUAUAGAACCUUCUACCUCA	0.00415 ± 0.0015	0.00334 ± 0.0018
GGAGUGGAUACUAUACAACGUACUACCACA	0.0255 ± 0.0047	0.00371 ± 0.00099
GGAGACCAAUACUAUACAACCUACUACCUCA	0.193 ± 0.021	0.5 ± 0.18
GGAGACCAUACUAUACUACCUACUACCACA	0.217 ± 0.021	0.0069 ± 0.0053
GGAGACCAUACUAUACAACGUACUACCACA	0.0309 ± 0.0064	0.00321 ± 0.0029
GGAGAGGAAACUAUUCAACCUACUACCUCA	0.172 ± 0.021	0.013 ± 0.0061
GGAGUGGUUACUAUACAAGCUACUACCUCA	0.213 ± 0.016	0.00582 ± 0.0018
GGAGAGGAUACUAUACAACCUACUACAUCA	0.0431 ± 0.0077	0.00573 ± 0.0027
GGAGAGGAUACUAUACAACCUACUAGCACA	0.00642 ± 0.0042	0.00322 ± 0.0016
GGAGACGAAACUAUUCAACCUACUACCUCA	0.198 ± 0.021	0.00439 ± 0.0036
GGAGACCAUACUAUACAACCUUCUACCUGA	0.00324 ± 0.0032	0.00624 ± 0.0044
GGAGACCUUACUAUACAACCUACAACCUCA	0.126 ± 0.016	0.00341 ± 0.0024
GGAGACGAUUCUAUACAACCUACUACCUGA	0.167 ± 0.021	0.00463 ± 0.0026
GGAGUGGAUACUAUACUACCUACUACCUGA	0.104 ± 0.013	0.00352 ± 0.0018
GGAGACCAUACUAUUCAACCUACUACGUCA	0.0881 ± 0.013	0.00376 ± 0.0034
GGAGUGGAUACUAUACAAGCUACUAGCUCA	0.0419 ± 0.0091	0.00331 ± 0.0021
GGAGACGAUGACUAUACAACCUACUACCUCA	0.151 ± 0.02	0.11 ± 0.039
GGAGAGGAUACUAUACAACCUACUACCGUCA	0.0203 ± 0.0064	0.00833 ± 0.0032
GGAGACGAAACUUUACAACCUACUACCUCA	0.213 ± 0.03	0.0147 ± 0.0064
